Screens (PubChem)
E coli growth-1: bacterial growth inhibition, counter-screen for AddAB inhibitors; E. coli V3065 growth, OD600 absorbance, 18 h; inhibition, % at 11.9 µM; actives 0.27% (n = 330,000); AID 449728;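 active = inhibition above the campaign's mean inhibition across all tested compounds plus 3 SD, cut at about 9.9% in these data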;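 also: uninfected addAB+ strain grown without phage in ampicillin broth; 0% = DMSO wells and 100% = ciprofloxacin 0.95 µg/ml wells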
E coli growth-2: E. coli growth inhibition. OD600 absorbance (concentration not given with the values). AID 1053175. actives 0.21% (n = 330,000). Escherichia coli growth, OD600, 23 h; hits give low values;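 active = OD600 absorbance below the run mean of sample wells minus 3.6 SD, in any replicate, cut at about 0.56 in these data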
Tat transport: E. coli Tat transport inhibition. E. coli MC4100 TorA-mCherry Tat export, fluorescence. actives 0.036% (n = 340,000). AID 488895. inhibition, % at 10 µM;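 active = mean replicate inhibition at least 50% and at least half of replicates individually reaching 50%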;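 also: exported cargo escapes ClpAP degradation while cytoplasmic cargo is degraded and loses fluorescence; 0% = median of neutral control wells and 100% = median of NaSCN control wells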
Calb FLC: C. albicans growth modulation with fluconazole; C. albicans CaCi-2 (fluconazole-resistant clinical isolate) + fluconazole, Alamar Blue growth, 48 h; growth inhibition, % (no concentration beside the values); actives 0.57% (n = 300,000);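 active = growth inhibition above about 58% in most replicates, limit read from the data, passing the limit was not always enough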;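 also: all wells also contain fluconazole at 8 µg/ml as a sub-toxic cotreatment; 0% = median of DMSO wells and 100% = median of geldanamycin control wells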
phage Ecoli inh: E. coli growth loss with phage present; inhibition, % at 11.9 µM; actives 0.26% (n = 360,000); growth absorbance; in the data active = inhibition above about 11%
AddAB inh: less growth of phage-infected E. coli with AddAB; AID 435030; actives 0.29% (n = 330,000); inhibition, % at 11.9 µM; E. coli expressing H. pylori AddAB, absorbance growth; in the data active = inhibition above about 12%;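 also: 0% = vehicle wells of infected cells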
RecBCD conf: growth loss of phage-infected V66 E. coli, RecBCD confirmation screen | shares compounds with phage Ecoli inh | E. coli V66 + T4 2- phage, growth OD | inhibition, % at 11.9 µM | actives 45% (n = 890);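 active = mean inhibition over triplicates exceeding the hit threshold derived in the original primary screen, cut at about 11% in these data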
Ecoli viability: inhibits E. coli viability, flagging RecBCD hits as nonselective. shares compounds with phage Ecoli inh. absorbance (OD) growth. inhibition, % at 11.9 µM. actives 29% (n = 890); in the data active = inhibition above about 20%;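 also: E. coli strain V66 grown with compound alone and no phage infection; 0% = bacteria with DMSO vehicle only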
AddAB counter: growth loss of phage-infected AddAB E. coli, RecBCD counter-screen; shares compounds with phage Ecoli inh; E. coli expressing H. pylori AddAB + T4 phage, OD growth; gene 2 mutant T4, recBCD-deleted host; inhibition, % at 11.9 µM; actives 45% (n = 890); AID 651984;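 active = mean inhibition above the solvent-only control wells' mean plus 3 SD, cut at about 22% in these data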;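 also: higher means less bacterial growth from phage killing when AddAB is blocked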
The depositor's hits bear a star; · = no result shown. Shown are actives, neighbours in structure and some others; about 0.9% of the full set was active somewhere.

SMILES	E coli growth-1	E coli growth-2	Tat transport	Calb FLC	phage Ecoli inh	AddAB inh	RecBCD conf	Ecoli viability	AddAB counter
CCOC(=O)c1c[nH]c2c([N+](=O)[O-])cc(OC)cc2c1=O	·	0.45*	-2	·	12*	·	6	10	44*
NC(=S)NN=Cc1coc2ccc(F)cc2c1=O	·	0.676	·	·	·	·	·	·	·
Oc1ccc(C=NNC(=S)Nc2cccnc2)cc1	·	0.667	·	·	·	·	·	·	·
O=C(/C=C/c1ccco1)NC(=S)Nc1ccc(N2CCOCC2)c(Cl)c1	2	0.78	9	17	0	3	·	·	·
COc1cccc(/C=N/NC(=O)c2cc(-c3cccn3C)n[nH]2)c1O	4	·	-6	103*	12*	4	6	9	20
O=c1cc(-c2ccccc2)oc2cc(O)c(O)c(O)c12	11*	0.69	10	·	12*	12	6	9	7
CNCCCCOc1ccccc1-c1ccccc1	-1	0.64	2	-1	21*	-1	0	2	4
CCC1OC(=O)C(C)C(OC2C[C@@](C)(OC)C(O)C(C)O2)C(C)C(O[C@@H]2OC(C)CC(N(C)C)C2O)[C@](C)(O)CC(C)C(=NOCOCCOC)C(C)C(O)[C@]1(C)O (stereo partly drawn)	10.0*	·	7	·	12*	9	5	5	4
O=C(Nc1ccccc1-c1nnn(CC(=O)N2CCOCC2)n1)c1ccc(F)cc1	-1	0.67	-3	22	11*	2	-4	-5	0
Cc1ccc(-c2nc(CS(=O)CC(=O)NCc3ccccc3)c(C)o2)cc1 (stereo not drawn)	1	0.81	-13	-3	29*	-1	-1	-2	1
CCN(CC)S(=O)(=O)c1ccc(C(=O)Nc2nnc(COC)o2)cc1	1	0.75	-5	-5	1	-3	·	·	·
Cn1nc(C(=O)NCC(=O)Nc2ccc(F)c(F)c2)ccc1=O	·	·	·	·	11*	·	0	-1	-3
COc1ccccc1C(NC(C)=O)c1cc(Cl)c2cccnc2c1O (stereo not drawn)	4	0.69	-7	-6	3	-1	·	·	·
CC(=O)NCCCc1nc2ccccc2n1Cc1ccccc1F	1	0.65	1	3	22*	3	-2	-1	-1
C=CCc1cccc(/C=N/NC(=O)CCCNc2ccc(C)cc2)c1O	2	·	8	-2	12*	0	1	3	5
CC1C(=O)NN=C1C(=O)NN=Cc1ccco1 (stereo not drawn)	·	0.641	·	·	·	·	·	·	·
COc1cccc(C=Nn2cnc3cc(C)c(C)cc32)c1OC	·	0.687	·	·	·	·	·	·	·
CCN(CC)c1ccc2cc(-c3nc4ccccc4n3C)c(=O)oc2c1	0	0.67	12	1	99*	0	80*	71*	93*
Oc1c(Br)cc(Br)cc1C=NN1CCN(Cc2ccccc2)CC1	·	0.715	·	·	·	·	·	·	·
CN(C(=O)c1cc(COc2ccc(F)c(F)c2)on1)C1CCOC1 (stereo not drawn)	0	0.65	-6	-2	11*	-11	-1	-1	4
Cc1cc(C)cc(NC(=O)Cn2cc3c(n2)CCCCC3)c1	-1	0.77	·	-15	·	2	·	·	·
O=c1[nH]nnc2c1ncn2C1OC(CO)C(O)C1O (stereo not drawn)	·	·	·	·	16*	·	23*	17	28*
Cc1ccccc1C=NNC(=O)c1ccccc1-n1cccc1	·	0.678	·	·	·	·	·	·	·
Cc1cc(C(=O)N2C(C)CCCC2C)no1 (stereo not drawn)	-1	0.66	7	2	2	0	·	·	·
CN(C)c1ccc(NC(=O)Cn2cc3c(n2)CCCC3)cc1	-3	0.77	8	-7	13*	0	0	-1	4
Oc1ccc2c(c1)oc1cc(O)ccc12	-2	0.59	2	12	1	1	·	·	·
Cc1cc(C(=O)N(C2CCCCC2)C2CCCCC2)no1	-3	0.64	0	-10	12*	3	-1	0	-1
Fc1ccc(NC(=S)Nc2cc(Cl)ccc2Cl)cc1	-1	0.62	-3	-7	2	0	·	·	·
